Test results from PubChem BioAssay (EPA / NIEHS).
The source made the active and inactive calls. How the source made its calls: active means hit-call score of the fitted dose curve at least 0.9, where 1 is the maximum; inactive means score below 0.9.

Assay: ATG_TCF_b_cat_CIS: Attagene CIS-FACTORIAL HepG2 Assay for human T-Cell-Factor with beta-catenin (TCF/b-cat) (AID 2282965)
Conditions: HepG2 TCF/beta-catenin cis-reporter transcription, actives raise or lower the signal
Experimental: ATG_CIS is a cell-based, multiplexed-readout assay that uses HepG2, a human liver cell line, with measurements taken at 24 hours after chemical dosing in a 24-well plate.ATG_TCF_b_cat_CIS is one of 52 assay component(s) measured or calculated from the ATG_CIS assay. It is designed to make measurements of mRNA induction, a form of inducible reporter, as detected with fluorescence intensity signals by Reverse transcription polymerase chain reaction (RT-PCR) and Capillary electrophoresis technology.Data from the assay component ATG_TCF_b_cat_CIS was analyzed into 1 assay endpoint. This assay endpoint, ATG_TCF_b_cat_CIS, was analyzed with bidirectional fitting relative to DMSO as the negative control and baseline of activity. Using a type of inducible reporter, measures of mRNA for gain or loss-of-signal activity can be used to understand the reporter gene at the transcription factor-level as they relate to the gene TCF7 and TCF7L2 and LEF1 and TCF7L1. Furthermore, this assay endpoint can be referred to as a primary readout, because this assay has produced multiple assay endpoints where this one serves a reporter gene function. To generalize the intended target to other relatable targets, this assay endpoint is annotated to the dna binding intended target family, where the subfamily is HMG box protein.
Human liver HepG2 cells are transiently transfected with multiple reporter transcription units (MRTUs) in 6-well plates using FuGene 6 reagent (Roche; 3 ml FuGene/1 mg DNA). The MRTU constructs are regulated by a cis-regulating element (promoter). […] A major difference between the CIS and TRANS system is that in CIS activities of endogenous TFs are measured, whereas the TRANS assay evaluates changes in activities of exogenous, chimeric NR-Gal4 proteins. […] At the end of 24 hour incubation, total RNA was isolated using TriZol reagent (Invitrogen). The isolated RNA is then reverse-transcribed using oligo(dT) primer and Mo-MLV reverse transcriptase (Invitrogen) with DNAse I (Ambion) treatment for 30 min. The one-tenth of the produced cDNA was amplified by PCR using Taq DNA polymerase (Invitrogen) and two reporter sequence-specific primers. The PCR products were fluorescently labeled by primer extension with 6-arboxyfluorescein (6-FAM) 5'-labeled reporter sequence-specific primer (2 min at 95 C, 20 s at 68 C and 10 min at 72 C) and these products were digested with 5U of HpaI (New England Biolabs) for 2h at 37 C. The fragments were purified using Qiaquick PCR columns (Qiagen), analyzed on an ABI 3130xL genetic analyzer (Applied Biosystems) with peak positions identified by using a set of X-rhodamine (ROX)-labeled MapMarker1000 molecular weight standards (BioVentures). The raw capillary electrophoresis data was processed using Attagraph software (Attagene).

Compound	outcome
CC(C)=CCl	inactive
N#CC1(N)CCCCC1	inactive
C=CC(=O)OCCCCCCCC(C)C	inactive
CC1(C)CC(O)CC(C)(C)N1[O]	inactive
CC1=CCC2CC1C2(C)C (stereo not given)	inactive
O=C(O)C(F)(F)C(F)(F)C(F)(F)C(F)(F)C(=O)O	inactive
CC(=O)C(C)C	inactive
[Cl][Sc]([Cl])[Cl]	inactive
CC(c1cc(C(C)(C)C)cc(C(C)(C)C)c1O)c1cc(C(C)(C)C)cc(C(C)(C)C)c1O	inactive
Fc1ccc(Br)cc1	inactive
CC(C)OC(=O)c1ccccc1	inactive
C=CC(=O)O[C@H]1C[C@@H]2CC[C@@]1(C)C2(C)C	inactive
Nc1ccc(O)c([N+](=O)[O-])c1	inactive
Cc1ccccc1CCO	inactive
CCCCC(CC)COS(=O)(=O)O (stereo not given)	inactive
C=CCCCCCCCCO	inactive
CCCCCC1=CCCC1=O	inactive
CCCCOCCOCCOC(C)=O	inactive
CC(C)(c1ccccc1)c1ccc(Nc2ccc(C(C)(C)c3ccccc3)cc2)cc1	inactive
CC(C)[N+](C)(CCOC(=O)C1c2ccccc2Oc2ccccc21)C(C)C	inactive

Compound	outcome
CCCCCCCCCC[N+](C)(CCCCCCCCCC)CCC[Si](OC)(OC)OC	inactive
CCCCOC(=O)C(C)CC (stereo not given)	inactive
CC1(C)[C@@H]2CC[C@@]1(C)C(=O)C2	inactive
CCC(C)C(=O)OCCc1ccccc1 (stereo not given)	inactive
COC(=O)C=Cc1ccccc1	inactive
CC1=NN(c2ccc(S(=O)(=O)O)cc2)C(=O)C1N=Nc1ccccc1 (stereo not given)	inactive
COC(=O)c1ccc(C(=O)OC)c(C(=O)OC)c1	inactive
CCOB(OCC)OCC	inactive
Cn1ccnc1	inactive
CC(=O)CCC=C(C)C	inactive
CCCCNC(=S)NCCCC	inactive
COC(C=C(C)CCC=C(C)C)OC	inactive
CCCCCOC(=O)CCCCC	inactive
CC(CCC(=O)O)(c1ccc(O)cc1)c1ccc(O)cc1	inactive
CC(=O)/C=C/C1C(C)=CCCC1(C)C (stereo not given)	inactive
CCOc1ccc(NC(N)=O)cc1	inactive
Cc1c[nH]c(=O)[nH]c1=O	inactive
CC(C)=CCCC(C)=CC#N	inactive
CC1CC(=O)CC(C)(C)C1 (stereo not given)	inactive
O=C(O)c1ccc2c(c1)C(=O)OC2=O	inactive
